Source: PubChem
GLS inhibitor: qHTS for Inhibitors of Glutaminase (GLS); Glutaminase kidney isoform, mitochondrial (Homo sapiens), O94925; GLS enzymatic activity, qHTS titration; Potency, µM (highest dose often 45.5 µM), without a hit: at the highest dose activity change, negative = inhibition, hits mostly inhibitors; 0.21% of 410,000 active; further: on the % scale 0 is the no-effect control and ±100 the full control effect
Target sequence (O94925 whole entry, looked up, canonical isoform): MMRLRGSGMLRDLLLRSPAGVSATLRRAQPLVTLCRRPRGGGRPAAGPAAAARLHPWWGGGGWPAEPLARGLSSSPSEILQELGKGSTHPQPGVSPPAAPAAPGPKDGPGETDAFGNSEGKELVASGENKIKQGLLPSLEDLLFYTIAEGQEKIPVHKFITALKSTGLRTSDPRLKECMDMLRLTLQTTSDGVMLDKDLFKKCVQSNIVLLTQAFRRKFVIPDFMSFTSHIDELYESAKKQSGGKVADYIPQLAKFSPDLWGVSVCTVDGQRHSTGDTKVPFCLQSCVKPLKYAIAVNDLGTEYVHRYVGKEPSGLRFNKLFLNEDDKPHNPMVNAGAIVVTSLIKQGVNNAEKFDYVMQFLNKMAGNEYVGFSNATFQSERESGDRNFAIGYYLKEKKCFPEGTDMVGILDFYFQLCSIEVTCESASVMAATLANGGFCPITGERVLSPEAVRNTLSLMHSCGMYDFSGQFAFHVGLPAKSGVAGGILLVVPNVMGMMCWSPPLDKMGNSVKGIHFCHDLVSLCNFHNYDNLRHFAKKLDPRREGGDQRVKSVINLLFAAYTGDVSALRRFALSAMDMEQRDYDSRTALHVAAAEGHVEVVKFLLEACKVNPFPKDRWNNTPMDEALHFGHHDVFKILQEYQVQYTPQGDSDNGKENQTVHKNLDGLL
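Two-point fluorescence kinetic (t0, 30 min RT) for hKGA; glutamate detected via glutamate oxidase–HRP–Amplex Red. Substrate: 1 mM L-glutamine solution; buffer 45 mM KH2PO4, pH 8.2.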
JMJD2A Tudor inh: qHTS Assay for Inhibitors of JMJD2A-Tudor Domain. Lysine-specific demethylase 4A (Homo sapiens), O75164. AlphaScreen JMJD2A-Tudor / H3K4me3 peptide binding. Potency, µM (doses to about 114 µM), without a hit: top-dose activity change, negative = inhibition, hits mostly inhibitors. 4.4% of 390,000 active. AID 504339, 2011; further: on the % scale 0 is the no-effect control and ±100 the full control effect; nearly all actives have a fitted effect of over 50% in size
G9a block: qHTS Assay for Inhibitors of Histone Lysine Methyltransferase G9a; Potency, µM (series often up to 102 µM), for the others: at the highest dose activity, negative = inhibition, most hits filed as inhibitors; Histone-lysine N-methyltransferase EHMT2 (Homo sapiens), Q96KQ7; G9a H3K9 monomethylation, AlphaScreen, 2 h; AID 504332, 2011; 8.8% of 350,000 active; further: on the % scale 0 is the no-effect control and ±100 the full control effect; nearly all actives have a fitted effect of over 75% in size
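Methyltransferase reactions run at room temperature for 2 h (20 nM enzyme, 500 nM biotin-H3K9 peptide, 20 uM SAM) after a 15 min compound preincubation; product detected by AlphaScreen beads and anti-H3K9me1 antibody.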
HP1b chromo inh: HTS for Inhibitors of HP1-beta Chromodomain Interactions with Methylated Histone Tails. Chromobox protein homolog 1 (Homo sapiens), P83916. AlphaScreen HP1-beta / biotin-H3K9me3 peptide binding. Potency, µM (doses to about 114 µM), without a hit: at the highest dose activity change, negative = inhibition, usual class: inhibitors. 0.56% of 390,000 active; further: nearly all actives have a fitted effect of over 70% in size
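AlphaScreen: HP1-beta (50 nM) preformed 30 min with biotin-H3(1-18)K9me3 peptide (50 nM) in PBS pH 7.4, 0.01% Tween-20. Compound added for 30 min at RT, then streptavidin donor/nickel chelate acceptor beads (10 ug/mL) for 30 min.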
BAZ2B block: qHTS Assay for Inhibitors of BAZ2B. Bromodomain adjacent to zinc finger domain protein 2B (Homo sapiens), Q9UIF8. AlphaScreen BAZ2B-H3K14Ac peptide displacement. Potency, µM (highest dose often 114 µM), for the others: at the highest dose activity change, negative = inhibition, usual class: inhibitors. 4.4% of 360,000 active. AID 504333, 2011; further: on the % scale 0 is the no-effect control and ±100 the full control effect; nearly all actives have a fitted effect of over 60% in size
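Multi-concentration screen (max 110 uM) measuring displacement of acetylated histone H3 peptide from BAZ2B by AlphaScreen, using 50 nM protein, 50 nM peptide and 10 ug/mL streptavidin donor plus Ni-chelate acceptor beads.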
Active calls of the source: *; ? = inconclusive; . = not tested or not shown; [ ] = another dose, or the depositor's remark. Most compounds without a hit are left out; they make up all but 10% or so of the library. The call rests on the fitted dose curve; in most records, active means well fitted curve in the direction sought with a large enough effect; inconclusive means small, poorly fitted or top-dose-only effect, or another doubt; inactive means no such curve, though single readings can be large; an effect the other way counts as inactive or inconclusive. Potency means the concentration at half of the fitted maximal effect.

SMILES	GLS inhibitor	JMJD2A Tudor inh	G9a block	HP1b chromo inh	BAZ2B block
O=C(NC(CO)(CO)CO)c1coc(=O)c(Br)c1	0.6%	-7.5%	26.6%[2.33 µM]	19.1%	5.0%
Cc1ccc2c(C)c(C(=O)NCCc3ccco3)oc2c1C	1.8%	-8.3%	24.5%	14.6%	-9.0%
COc1ccc(N=C2NC(=O)/C(=C/c3ccco3)S2)cc1	0.3%	-29.4%	44.7µM*	26.4%	39.8µM*
CCCCn1c(-c2nn(C)c(C)c2Cl)n[nH]c1=S	-10.7%	8.91µM*	11.2µM*	-30.1%	11.4%[57.1 µM]
CC(=O)Nc1ccc(S(=O)(=O)NCC(=O)Nc2ccc3c(c2)OCO3)cc1	0.8%	-12.3%	.	24.4%	.
CC(=O)C1(O)C(C)CC2C3CC(F)C4(O)CC(O)CCC4(C)C3CCC21C (stereo not drawn)	-9.4%	2.8%	.	17.7%[57 µM]	.
CC(C)c1ccc(C(=O)Nc2ccc(S(=O)(=O)NC3=NCCCCC3)cc2)cc1	1.2%	.	.	.	.
CC1CCCC(C)N1c1nnc(NC(=O)c2cc(-c3ccc(Br)cc3)on2)s1 (stereo not drawn)	-1.0%	-8.3%	7.0%	23.3%	3.7%
CCOC(=O)c1c(CSc2ccccc2)n(C)c2ccc(O)cc12	9.0%	-12.0%	35.5µM*	14.3%	1.0%
Cc1ccc2c(c1)NC(=O)C(CC(=O)NCCCN1CCN(C3CCCCC3)CC1)O2 (stereo not drawn)	.	.	?	.	-0.4%
COc1ccccc1OC(C)C(=O)Nc1c(C(=O)c2ccc(Cl)cc2)oc2ccccc12 (stereo not drawn)	3.4%	6.2%	12.3%[59 µM]	41.9%	-0.8%
CN(C)S(=O)(=O)c1cccc(NC(=O)c2ccc3c(c2)S(=O)(=O)N=C2CCCCCN23)c1	.	.	31.6µM*	.	-31.7%
CC(C)Sc1nc2sccc2c(=O)n1-c1ccccc1	0.1%	-3.5%	39.8µM*	25.0%	-13.2%
Cc1ccc(S(=O)(=O)N/N=C\c2ccc([N+](=O)[O-])o2)cc1C	9.8%	-16.6%	79.4%	42.7%	-4.9%
CCc1ccc(C2CC(=O)c3c([nH]c(C(=O)OCCOc4ccccc4)c3C)C2)cc1 (stereo not drawn)	-6.2%	-10.3%	-3.2%[59 µM]	30.8%	-2.8%
CCC(=O)Nc1ccc(-c2nnc(SCC(=O)NCC3CCCO3)n2C)cc1 (stereo not drawn)	1.3%	-10.4%	8.91µM*	24.6%	2.7%
COc1cccc(-c2ccc(-c3noc(-c4cccs4)n3)c(OC)n2)c1	7.8%	27.8%	1.26µM*	12.3%	2.3%
N#CC1=C(N)OC2=C(C(=O)CCC2)C12CCC1(CC2)OCCO1	0.2%	-16.9%	79.4µM*	5.0%	-35.7%
COC(=O)c1ccc(N2C(=O)CC(N3CCOCC3)C2=O)cc1 (stereo not drawn)	3.4%	-8.7%	79.4µM*	31.6%	11.1%
O=C(CCCN1C(=O)/C(=C/c2ccccc2)SC1=S)Nc1cccc(O)c1	-3.0%	?	?	-11.8%	?
c1cc2c3c(cccc3c1)NC(c1ccc3c(c1)OCO3)N2	15.7%	39.8µM*	35.5µM*	?	39.8µM*
CCN1CCN(c2ccc(S(=O)(=O)N3CCCCC3)cc2NC(=O)/C=C/c2ccc([N+](=O)[O-])cc2)CC1	7.6%	?	17.8µM*	?	?
COc1ccc(C(=O)N2C(=S)NC(=O)/C2=C\c2ccc(C)cc2)cc1	2.8%	50.1µM*	-0.6%[59 µM]	-22.9%	50.1µM*
CCOc1ccc(-c2cnc(NCc3ccc(OC)cc3OC)n2C)cc1	6.8%	28.2µM*	15.8µM*	?	?
CCOC(=O)N1CCN(CCC(=O)Nc2cccc(F)c2)CC1	0.4%	-8.3%	-13.4%[59 µM]	25.5%	-25.3%
SMILES	GLS inhibitor	JMJD2A Tudor inh	G9a block	HP1b chromo inh	BAZ2B block
C/C=C\C=C/C(=O)Nc1cccc(C2=NOC3(C2)C[C@@H](C(N)=O)N(C(=O)/C=C/CC)C3)c1 (stereo partly drawn)	-22.9%	?	?	?	-17.1%
O=C1c2ccc([N+](=O)[O-])cc2NC(c2ccco2)N1/N=C/c1ccco1 (stereo not drawn)	12.6%	?	?	-0.4%	?
CC(=O)/C(N=Nc1ccc(C(=O)O)cc1[N+](=O)[O-])=C(\C)O	-18.0%	-17.0%	?	20.6%	56.2µM*
Cc1ccc(N2C(=O)CC(Cc3cccc(C)c3)C2=O)cc1 (stereo not drawn)	-9.0%	7.0%	17.6%	47.3%	1.8%
CC(C(=O)Nc1ccccc1)n1nnc2sc3c(c2c1=O)CCCC3 (stereo not drawn)	7.1%	-30.5%	15.8µM*	2.3%	-15.7%
CC(C)NC[C@H](O)COc1cccc2ccccc12	-13.9%	-14.4%	2.2%[59 µM]	32.4%	.
O=C1C=CC(=O)c2c(O)c(N3CCN(CCOCCO)CC3)c(Br)c(O)c21	4.2%	56.2µM*	.	8.91µM*	.
CCN1CCN(c2ccc(S(=O)(=O)N3CCOCC3)cc2NC(=O)c2cc(Cl)nc3ccccc23)CC1	2.5%	-6.9%	44.7µM*	13.4%	4.1%
CN(C)S(=O)(=O)c1ccc2c(c1)N(CC(=O)N1CCN(c3ccc(F)cc3)CC1)CCS2	8.1%	-27.8%	-26.9%[59 µM]	13.1%[57 µM]	-21.2%
O=c1oc(-c2cccnc2)nc2ccccc12	-6.4%	-6.6%	?	31.8%	0.1%
CN(C)c1cc2c(cc1NC(=O)c1ccccc1Cl)n(C)c(=O)n2C	3.1%	-12.6%	-23.5%	16.5%	50.1µM*
COc1cc(/C=C/c2[nH]c(=O)[nH]c(=O)c2[N+](=O)[O-])cc([N+](=O)[O-])c1O	?	?	44.7µM*	-8.0%	56.2µM*
CC(Cc1ccc(Cl)cc1)N1CCC(n2nccc2NC(=O)C2CCCC2)CC1 (stereo not drawn)	23.7%	-25.0%	-23.7%	26.3%	-23.1%
Cn1cc([N+](=O)[O-])c(C(=O)Nc2cc(Oc3cccnc3)cc([N+](=O)[O-])c2)n1	7.8%	-18.6%	44.7µM*	11.5%	?
O=C1/C(=C/c2ccc(Cl)cc2)SC(=S)N1CCC(=O)N1CCCCC1CCO (stereo not drawn)	-10.8%	?	-26.0%	-15.4%	?
Oc1ccc(N2CCN(Cc3cc4c(cc3Br)OCCO4)CC2)cc1	19.8%	35.5µM*	1.78µM*	?	39.8µM*
O=C(N=C1c2ccccc2CN1c1ccc(F)c(F)c1)c1cccnc1	-0.2%	-14.1%	-29.9%	37.3%	-10.1%
O=C(NC(=S)Nc1ccccc1O)c1cccnc1	7.2%	-20.8%	17.6%[0.501 µM]	14.1%	-35.8%
Cc1cc(C)cc(-n2ccnc2SCC(=O)Nc2ccc(C)cc2C)c1	0.5%	39.8µM*	11.2µM*	-10.6%[57 µM]	31.6µM*
